NadD block: NadD (S. aureus) enzyme inhibition; inhibition, % at 20 µM; AID 602399; 360,000 compounds, 0.78% hits; purified NadD enzyme, colorimetric absorbance read-out; in the data active means inhibition above about 26%
ARNT TACC3 PPI: ARNT/TACC3 interaction disruption | Q9Y6A5 | AlphaScreen His-ARNT PAS-B/GST-TACC3 binding, luminescence; TACC3 fragment carries E629A point mutation | inhibition, % at 9.99 µM | 390,000 compounds, 0.66% hits;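 active means mean inhibition of replicates at least 50% and at least half of replicates each reaching 50%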;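 further: 0% = complete ARNT plus TACC3 wells and 100% = ARNT alone without TACC3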
HGIII-sPLA2 inh: Inhibits HGIII-sPLA2 liposome hydrolysis, primary screen. Q9NZ20. QFRET BODIPY PC-A2 liposome hydrolysis, fluorescence. AID 743126. inhibition, % at 12.2 µM. 370,000 compounds, 0.56% hits;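 active means inhibition above mean plus 3 SD of compounds lying within the high and low control bounds, cut at about 19% in these data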;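 further: 0% = median of test compound wells and 100% = no enzyme DMSO wells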
DAGLB inh: diacylglycerol lipase beta (human) inhibition. Q8NCG7. HEK293T DAGLB membrane lysate, EnzChek fluorogenic substrate. inhibition, % at 5.17 µM. 340,000 compounds, 0.059% hits; in the data active means inhibition above about 34%;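 further: 0% = enzyme with vehicle and 100% = wells lacking enzyme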
Target sequence (Q8NCG7 whole entry, looked up): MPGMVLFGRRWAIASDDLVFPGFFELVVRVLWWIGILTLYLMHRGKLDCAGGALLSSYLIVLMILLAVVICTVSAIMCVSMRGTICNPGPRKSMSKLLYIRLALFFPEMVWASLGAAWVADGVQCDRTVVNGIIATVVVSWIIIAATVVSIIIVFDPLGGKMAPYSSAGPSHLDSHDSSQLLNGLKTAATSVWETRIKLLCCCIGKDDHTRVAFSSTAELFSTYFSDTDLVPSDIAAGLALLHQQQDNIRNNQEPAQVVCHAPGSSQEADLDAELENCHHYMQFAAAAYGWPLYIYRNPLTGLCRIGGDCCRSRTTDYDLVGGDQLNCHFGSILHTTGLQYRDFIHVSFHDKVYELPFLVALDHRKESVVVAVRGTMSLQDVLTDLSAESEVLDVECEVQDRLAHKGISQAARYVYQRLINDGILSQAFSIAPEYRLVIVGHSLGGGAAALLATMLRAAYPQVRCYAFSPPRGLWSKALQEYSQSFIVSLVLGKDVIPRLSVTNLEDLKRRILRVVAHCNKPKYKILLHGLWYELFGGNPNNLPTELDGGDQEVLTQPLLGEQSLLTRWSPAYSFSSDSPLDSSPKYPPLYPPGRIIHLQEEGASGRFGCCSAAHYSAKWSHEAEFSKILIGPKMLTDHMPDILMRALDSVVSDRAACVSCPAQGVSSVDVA
Neddylation inh: blocks human cullin neddylation. P61081+Q13564. TR-FRET cullin neddylation, biochemical. inhibition, % at 25 µM. 360,000 compounds, 0.58% hits. AID 651699; in the data active means inhibition above about 36%
NadD inh conf: confirmation of Staphylococcus aureus NadD inhibitors | shares compounds with NadD block | purified S. aureus NadD, colorimetric enzyme assay | inhibition, % at 20 µM | 2,000 compounds, 13% hits | AID 624309; in the data active means inhibition mostly above about 42%, no sharp cut-off; inactive means mostly below about 42%
* = called active by the depositor; . = not tested or not shown. Compounds with a hit are over-represented: about 2% of the library has one in this group of screens.

SMILES	NadD block	ARNT TACC3 PPI	HGIII-sPLA2 inh	DAGLB inh	Neddylation inh	NadD inh conf
Cc1ccc(S(=O)(=O)N2CCN(c3ncnc4scc(-c5ccc(F)cc5)c34)CC2)cc1	37.3*	-2.0	0.3	-3.7	-71.5	13.8
Cc1cc(C)cc(-n2c3nc4ccccc4nc3c3c(=O)n(Cc4ccco4)cnc32)c1	33.4*	2.3	-4.3	6.5	9.5	9.0
Oc1nc(Nc2ccc(Cl)cc2Cl)sc1/C=C1\C=Nc2ccccc21	41.7*	-2.1	4.5	3.1	7.1	0.1
COc1ccc2nc(N3C(=O)/C(=C/c4ccccc4)NC3=S)sc2c1	44.0*	.	-13.3	2.2	7.9	6.0
S=c1[nH]nc(-c2cc(-c3ccccc3)n[nH]2)n1/N=C/c1ccc(Br)s1	43.2*	0.9	-10.3	10.6	63.3*	42.0
Cc1ccc(N=C2SC(C(=O)Nc3ccc(OC(F)(F)F)cc3)C(N)=C2C(=O)Nc2c(C)cc(C)cc2C)cc1 (configuration not stated)	32.6*	1.4	-28.6	-8.1	-30.4	38.0
CC(C)Sc1nc2sc3c(c2c2nnc(SCC(=O)NCc4ccco4)n12)CCCC3	38.4*	-2.7	-4.0	-21.9	-105.0	37.2
O=C(Nc1ccc(S(=O)(=O)Nc2nccs2)cc1)c1cc(-c2ccccc2)nc2ccccc12	45.6*	7.6	-73.4	7.2	-5.0	50.0*
Cc1ccc(-c2cc(C(=O)Nc3ccc(S(=O)(=O)Nc4ncccn4)cc3)c3ccccc3n2)cc1	33.5*	-2.7	5.5	6.6	3.6	38.4
O=C(C[C@@H]1CC[C@H]2[C@@H](COC[C@@H](O)CN2Cc2ccc(Oc3ccccc3)cc2)O1)Nc1nccs1	.	4.8	.	.	.	.
O=C(COc1ccc(-c2ccccc2)cc1)N/N=C/c1ccccc1Br	7.2	-5.4	-4.8	-10.6	8.2	.
COc1ccccc1C(=O)NNC(=S)NC(=O)c1sc2ccccc2c1Cl	64.3*	2.5	-3.0	3.3	6.2	11.3
N#C/C(=C\c1ccc(-c2cccc([N+](=O)[O-])c2)o1)C(=O)Nc1nc(-c2cccs2)cs1	41.9*	-1.4	2.5	4.7	-20.8	-3.8
Cc1cc(-c2n[nH]c(=S)n2N=Cc2cccc(Oc3ccccc3)c2)n[nH]1	.	.	3.8	.	.	.
CNC[C@H]1Oc2cc(C#Cc3ccccc3F)ccc2S(=O)(=O)N([C@H](C)CO)C[C@@H]1C	.	-5.7	.	.	.	.
COc1ccccc1CNC(=O)/C=C/c1ccc(Br)o1	31.8*	-1.7	-1.8	0.3	4.2	29.7
Cc1cccc(N2CC(C(=O)Nc3nnc(SCCC4OCCO4)s3)CC2=O)c1 (configuration not stated)	41.5*	-2.3	-9.3	7.6	3.8	19.4
COc1cccc(N2CC(C(=O)Nc3nnc(SCCN4CCOCC4)s3)CC2=O)c1 (configuration not stated)	3.8	-4.7	-6.8	1.2	8.4	.
O=c1cc(-c2ccc(OCc3ccccc3)cc2)oc2cc(OCc3ccccc3)cc(OCc3ccccc3)c12	41.6*	-7.4	7.5	-4.6	-95.6	12.9
O=C(COC(=O)/C=C/c1ccc([N+](=O)[O-])cc1)NC(=O)NC1CCCCC1	-1.4	5.9	4.0	4.3	-9.8	.
COc1ccc(Cn2c(C)nc3c(c2=O)c2nc4ccccc4nc2n3Cc2ccco2)cc1	38.0*	-7.0	-4.8	4.8	9.2	18.1
Cc1ccc(-c2cc(-c3ccccc3)c3c(N)c(S(C)(=O)=O)sc3n2)cc1	25.7	-14.0	1.4	-1.8	.	.
O=C(c1ccco1)N1N=C(c2ccco2)CC1c1ccc(Cl)cc1Cl (configuration not stated)	30.5*	-8.4	13.7	4.0	-79.1	-0.2
CC(C)c1ccc(/C=C/C(=O)NC(=S)NN2CCOCC2)cc1	2.9	-1.8	2.1	-0.7	0.6	.
O=C(Nc1ccc(-c2nc3ccccc3o2)c(O)c1)c1cc(-n2cnnc2)ccc1Cl	29.6*	-2.1	1.9	-1.9	-1.6	11.5
SMILES	NadD block	ARNT TACC3 PPI	HGIII-sPLA2 inh	DAGLB inh	Neddylation inh	NadD inh conf
Cc1nc(SCC(=O)c2cc3ccccc3oc2=O)c(C#N)c(-c2cccs2)c1C(=O)Nc1ccccc1	32.5*	-3.4	4.2	4.5	-29.5	2.0
O=C(NC(=S)Nc1nc(-c2ccccc2)cs1)c1cncc(Br)c1	32.7*	-16.3	0.4	-2.4	1.0	11.3
COc1cccc(N=c2oc3ccc(OC)cc3cc2-c2nc3ccccc3[nH]2)c1	0.1	-2.6	-0.1	1.2	23.5	.
CCc1cc(C(=O)N2CCCC(N3CCN(c4cccc(C(F)(F)F)c4)CC3)C2)n(C)n1 (configuration not stated)	37.8*	-5.2	-4.5	-2.0	-7.0	-2.0
CNC(=O)C[C@H]1CC[C@H]2[C@@H](COc3ccc(NC(=O)c4cccc(F)c4)cc3C(=O)N2C)O1	.	-6.9	.	.	.	.
COc1ccc(N(CC(=O)N/N=C/c2ccc(-c3ccc([N+](=O)[O-])cc3)o2)S(=O)(=O)c2ccc(C)cc2)cc1Cl	39.8*	0.0	-0.9	3.5	6.7	2.2
O=C(c1ccccc1F)N1C[C@H]2[C@@H](c3ccccc31)[C@H](CO)N2C(=O)c1ccccc1	.	-6.7	.	.	.	.
CCOC(=O)c1sc2nc(-c3ccco3)c3c(c2c1N)CC(C)(C)OC3	31.6*	-4.1	-2.0	9.5	34.3	10.3
Cc1ccccc1Nc1cc2ccccc2c(=O)[nH]1	-1.1	23.7	.	0.2	-9.9	.
Cc1ccc(-c2cc(-c3ccc(C)o3)nc(N)c2C#N)cc1	57.6*	41.5	6.1	8.3	32.7	62.2*
CCCC(NC(=O)Cc1c(C)c2cc3c(C)c(C)oc3c(C)c2oc1=O)C(=O)N[C@@H](Cc1ccccc1)C(=O)O (some centres not stated)	17.7	-2.2	-5.0	-0.5	36.4	.
O=[N+]([O-])c1cccc(SSc2cccc([N+](=O)[O-])c2)c1	44.2*	1.1	0.8	-4.9	-36.9	57.8*
CCCC(=O)Nc1ccc2c(c1)C(=O)N(C)[C@@H]1CC[C@H](CC(=O)NCCc3ccncc3)O[C@@H]1CO2	.	-6.3	.	.	.	.
Cn1c(=O)c2c(ncn2CC(=O)OCC(=O)Nc2ccccc2Cl)n(C)c1=O	-6.8	-19.6	2.8	-3.4	0.2	.
CC(=O)N1[C@@H]2c3ccc(C4=CCCCC4)c(=O)n3C[C@H]1[C@H](CO)[C@H]2C(=O)NC1CCC1	.	0.0	.	.	.	.
CN1CCN(C(=O)C[C@@H]2CC[C@H]3[C@@H](COC[C@@H](O)CN3Cc3ccc4c(c3)OCO4)O2)CC1	.	-1.5	.	.	.	.
